Assay results reported in PubChem BioAssay AID939 (National Center for Advancing Translational Sciences (NCATS), 2007).
Results filed as inconclusive are left out. Active and inactive are the calls of the source. Calls follow the shape of the dose curve; as a rule, active = well fitted activation curve with a large enough effect in the main read-out, with a control signal flat; inconclusive = small, poorly fitted or top-dose-only effect, or effect the other way, or a change in a side signal; inactive = no such curve, though single readings can be large or run the other way.

system: not listed separately; test: Confirmation Concentration-Response Assay for Agonists of the Thyroid Stimulating Hormone Receptor; conditions: HEK293 TSHR-CNG cells, membrane potential dye, cAMP; measured here: parental HEK293 counter-screen max; as to activation: % of control where 0% means no effect
Description: (§1) NIH Chemical Genomics Center [NCGC] NIH Molecular Libraries Screening Centers Network [MLSCN] MLSCN Grant: 1 X01 MH080680-01 PI Name: Dr. Marvin Gershengorn, NIH NCGC Assay Overview: Thyroid Stimulating Hormone Receptor TSH is an alpha/beta heterodimeric glycoprotein hormone secreted from the anterior pituitary gland which belongs to the glycoprotein hormone family. The actions of TSH are mediated by a seven-transmembrane receptor, which upon TSH binding couples preferentially to the G-alpha (s) protein (Gs), resulting in activation of adenylate cyclase and increase in cyclic adenosine 3', 5' monophosphate (cAMP). The TSH receptor (THSR) is mainly expressed in thyroid follicular cells and regulates their growth and function. Recombinant TSH is used to activate TSHR in patients with thyroid cancer receiving thyroid hormone suppression therapy and to screen for residual tumor after surgery, but it is expensive and must be administered intramuscularly. An orally active small molecule TSHR agonist would serve as an invaluable research tool for studying TSHR pharmacology and physiology, and would have multiple advantages in therapeutic settings. However, no selective small molecule agonist of the TSH receptor exists, and no small molecule screen for TSHR agonists has ever been reported. This cell based assay utilized a cyclic nucleotide gated ion channel (CNG) as a biosensor for cAMP induction by potential TSHR agonists. TSHR cell line HEK 293 cells stably expressing the TSHR as well as a modified CNG were purchased from BD biosciences. Stimulation of cAMP production causes the CNG to open and subsequent membrane depolarization to occur. A fluorescent membrane potential dye (BD biosciences) was utilized to detect cAMP stimulation in TSHR cells. The cells were maintained in DMEM medium (Invitrogen) containing 10 % FBS (Hyclone), 100 units/ml Penicillin, 100 ug/ml Streptomycin (Invitrogen), and 250 ug/ml Geneticin (Invitrogen) and 1 ug/ml Puromycin (Invitrogen) at 37C in 5% CO2. HEK 293 cells expressing CNG but without TSHR (parental cells) were used in concert to control for compounds signaling through endogenous receptors and targets of HEK 293 cells.
(§2) NCGC Assay Protocol Summary: High Throughput Screening. Freshly passaged cells (TSHR or parental) were dispensed into 1536-well assay plates at 4 ul/well in DMEM containing phenol red (Invitrogen), 10% FCS (Hyclone), and 100 units/ml Penicillin, 100 ug/ml Streptomycin (Invitrogen) and incubated at 37 C with 5% CO2 for 20 to 36 hrs before the robotic screening. The screen was initiated by addition of 4 ul/well membrane potential dye containing 100 uM RO 20-1724 (Sigma Aldrich), followed by 60 min incubation at room temperature to allow for dye equilibration across the cell membrane. 23 nl/well compound or control was then added to the assay plates, which were incubated for additional 30 min before reading a Envision fluorescence plate reader (Perkin Elmer) in bottom-read mode for fluorescence intensity (emission at 590 nm). Keywords: Thyroid-stimulating hormone TSH, TSHR, TSHR agonist, quantitative high throughput screening, qHTS, HTS, probe identification, CNG, cAMP, cyclic nucleotide gated ion channel PubChem
Potency is read from the fitted curve at half-maximal effect.

SMILES	max response [%]
CCn1c(C)c(C(=O)O)c2cc(OC)ccc21	6.15
CCC(=NCC1CCCO1)c1c(O)n(Cc2ccccc2)c(=O)[nH]c1=O (centres undefined)	5.62
O=c1[nH]c(=O)n(Cc2ccco2)c(O)c1C=NC1CC1	5.23
C=CCN1C(=O)C2(C(C(=O)OCC)=C(N)Oc3c2c(=O)oc2ccccc32)c2ccccc21 (centres undefined)	-4.89
CN(C)c1ccc(CN2CC=C(c3ccc(F)cc3)CC2)cc1	5.57
CCOC(=O)C1=C(C)OC(N)=C(C(=O)OC)C12C(=O)Nc1ccc(Br)cc12 (centres undefined)	-4.55
O=C(Nc1nc2ccccc2n1CCN1CCCC1)c1ccc(Cl)cc1	-11

target: Thyrotropin receptor (Homo sapiens) (UniProt P16473); test: as above; conditions: HEK293 TSHR-CNG cells, membrane potential dye, cAMP; series mostly up to 25.6 µM
Sequence (P16473 whole entry, looked up): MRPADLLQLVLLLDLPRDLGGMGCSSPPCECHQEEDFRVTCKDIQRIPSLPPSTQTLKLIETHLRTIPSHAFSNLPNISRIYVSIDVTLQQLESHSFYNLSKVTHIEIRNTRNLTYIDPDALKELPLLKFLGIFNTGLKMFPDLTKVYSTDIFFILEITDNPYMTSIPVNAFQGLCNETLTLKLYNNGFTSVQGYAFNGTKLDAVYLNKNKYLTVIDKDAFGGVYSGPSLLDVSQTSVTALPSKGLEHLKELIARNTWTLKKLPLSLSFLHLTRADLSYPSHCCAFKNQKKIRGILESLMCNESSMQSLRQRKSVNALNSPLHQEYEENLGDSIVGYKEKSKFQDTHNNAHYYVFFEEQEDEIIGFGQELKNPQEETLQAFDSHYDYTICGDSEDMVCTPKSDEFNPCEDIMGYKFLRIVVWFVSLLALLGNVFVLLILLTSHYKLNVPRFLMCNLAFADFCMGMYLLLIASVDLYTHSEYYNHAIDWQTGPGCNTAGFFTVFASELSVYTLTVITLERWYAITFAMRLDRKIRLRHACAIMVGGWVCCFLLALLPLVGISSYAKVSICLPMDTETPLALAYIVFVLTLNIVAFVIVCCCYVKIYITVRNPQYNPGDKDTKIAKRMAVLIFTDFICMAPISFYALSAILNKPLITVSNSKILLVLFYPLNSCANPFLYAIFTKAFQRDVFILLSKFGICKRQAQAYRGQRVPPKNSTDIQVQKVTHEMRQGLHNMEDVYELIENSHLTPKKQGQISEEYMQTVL
Description: as §1, §2

SMILES	Potency
CCn1c(C)c(C(=O)O)c2cc(OC)ccc21	inactive
CCC(=NCC1CCCO1)c1c(O)n(Cc2ccccc2)c(=O)[nH]c1=O (centres undefined)	inactive
O=c1[nH]c(=O)n(Cc2ccco2)c(O)c1C=NC1CC1	inactive
C=CCN1C(=O)C2(C(C(=O)OCC)=C(N)Oc3c2c(=O)oc2ccccc32)c2ccccc21 (centres undefined)	5.01 µM (active)
CN(C)c1ccc(CN2CC=C(c3ccc(F)cc3)CC2)cc1	inactive
CCOC(=O)C1=C(C)OC(N)=C(C(=O)OC)C12C(=O)Nc1ccc(Br)cc12 (centres undefined)	inactive
O=C(Nc1nc2ccccc2n1CCN1CCCC1)c1ccc(Cl)cc1	inactive
